Bioassay records from PubChem BioAssay.
POLH inh: DNA polymerase eta (human) inhibition | Q9Y253 | recombinant Pol eta, fluorescent DNA replication assay | Potency, µM (series often up to 114 µM), without a hit: at the highest dose activity change, negative = inhibition, actives largely listed as inhibitors | 390,000 compounds, 1.2% hits; note: % is set by controls: 0 for no effect and ±100 for the full control effect
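Fluorescent replication assay: 50 nM final substrate added after a 15 min room-temperature compound preincubation with 10 nM enzyme. Signal taken at 0 min and again at 10 min.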
TDP1 inh: inhibitors of human tyrosyl-DNA phosphodiesterase TDP1; Q9NUW8; recombinant TDP1, AlphaScreen DNA substrate cleavage; Potency, µM (titrated, usually from 130 µM), inactives show top-dose activity change, negative = inhibition, most hits filed as inhibitors; 350,000 compounds, 0.28% hits; AID 485290; note: % is set by controls: 0 for no effect and ±100 for the full control effect; nearly all actives have a fitted effect of over 40% in size
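Compounds were preincubated with Tdp1 (1 nM final) for 15 min at room temperature before substrate (15 nM final) started a 5 min reaction; beads (10 ug/ml final) were then added for 10 min before AlphaScreen detection.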
Pol beta inh: DNA polymerase beta (human) inhibition; P06746; AID 485314; Pol beta primer extension/strand displacement, fluorescence kinetic; 340,000 compounds, 1.3% hits; Potency, µM (series often up to 114 µM), for inactives: at the highest dose activity change, negative = inhibition, actives largely listed as inhibitors; note: % is set by controls: 0 for no effect and ±100 for the full control effect
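Reaction started by 50 nM substrate onto compound-treated Pol beta (10 nM, 15 min preincubation, room temperature); plates read at 0 min and 10 min. Normalized concentration-effect data fitted by four-parameter Hill equation.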
Pol kappa inh: blocks human DNA polymerase kappa activity; Q9UBT6; purified Pol kappa, fluorescent DNA synthesis assay, 10 min; Potency, µM (titrated, usually from 107 µM), without a hit: at the top dose activity, negative = inhibition, hits mostly inhibitors; 400,000 compounds, 0.53% hits; note: % is set by controls: 0 for no effect and ±100 for the full control effect
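Kinetic fluorescence screen: compound preincubated 15 min RT with 10 nM enzyme; 50 nM substrate (final) initiates; reads at 0/10 min.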
Pol iota inh: inhibitors of human DNA polymerase iota; Q9UNA4; Pol iota fluorescent replication assay, 10 min; Potency, µM (top dose mostly 115 µM), inactives show top-dose activity, negative = inhibition, hits mostly inhibitors; 390,000 compounds, 1% hits; AID 588590
Target sequence (Q9UNA4 whole entry, looked up): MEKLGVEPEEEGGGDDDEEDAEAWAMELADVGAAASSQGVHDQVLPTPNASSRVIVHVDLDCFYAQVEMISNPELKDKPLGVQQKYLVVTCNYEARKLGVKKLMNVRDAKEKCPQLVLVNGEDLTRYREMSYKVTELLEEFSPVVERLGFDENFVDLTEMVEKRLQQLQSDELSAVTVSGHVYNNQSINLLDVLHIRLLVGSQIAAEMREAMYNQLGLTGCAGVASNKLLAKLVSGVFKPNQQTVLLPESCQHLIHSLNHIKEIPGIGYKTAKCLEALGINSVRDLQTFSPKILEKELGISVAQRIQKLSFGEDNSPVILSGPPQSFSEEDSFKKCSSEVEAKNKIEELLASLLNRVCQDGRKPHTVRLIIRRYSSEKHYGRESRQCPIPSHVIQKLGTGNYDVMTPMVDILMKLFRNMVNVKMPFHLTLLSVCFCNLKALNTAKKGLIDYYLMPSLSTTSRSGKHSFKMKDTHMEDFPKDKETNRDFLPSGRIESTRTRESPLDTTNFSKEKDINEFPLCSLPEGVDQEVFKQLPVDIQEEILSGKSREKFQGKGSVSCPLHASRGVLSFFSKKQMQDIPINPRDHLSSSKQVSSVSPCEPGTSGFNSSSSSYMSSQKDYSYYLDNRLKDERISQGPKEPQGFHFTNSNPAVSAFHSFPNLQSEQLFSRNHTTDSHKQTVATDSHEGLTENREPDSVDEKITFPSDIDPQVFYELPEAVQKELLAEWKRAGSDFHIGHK
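Pol iota at 10 nM preincubated 15 min with compounds at room temperature; reaction started with fluorescent substrate, 50 nM final. Fluorescence read kinetically at 0 and 10 min; buffer-only wells as negative control.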
FEN1 inh-1: blocks human flap endonuclease 1. P39748. Recombinant FEN1 flap cleavage, fluorescence, 15 min. Potency, µM (doses to about 114 µM), for the others: top-dose activity change, negative = inhibition, actives largely listed as inhibitors. 390,000 compounds, 0.35% hits. AID 588795; note: % is set by controls: 0 for no effect and ±100 for the full control effect; nearly all actives have a fitted effect of over 65% in size
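Recombinant FEN1 (10 nM) was preincubated with pin-transferred compounds for 15 min at room temperature, then flap DNA substrate (50 nM final) was added. Plates were read at 0 and 15 min, and normalized concentration–response data were fitted to a four-parameter Hill equation.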
FEN1 inh-2: confirmation of human FEN1 inhibitors | shares compounds with FEN1 inh-1 | FEN1 flap cleavage, TAMRA/BHQ2 fluorogenic DNA substrate | Potency, µM, usual class: inhibitors | 880 compounds, 79% hits | AID 720498; note: nearly all actives have a fitted effect of over 60% in size
Starred values were filed as active, the others as inactive; [ ] = another dose, or the depositor's remark. Most compounds without a hit are left out; they make up all but 2.4% or so of the library. Calls come from the whole dose curve; as a rule, active = well fitted curve in the direction sought with a large enough effect; inconclusive = small, poorly fitted or top-dose-only effect, or another doubt; inactive = no such curve, though single readings can be large; an effect the other way counts as inactive or inconclusive. Potency is the fitted concentration of half-maximal effect.

Screening Cc1csc2c1c(=O)n(O)c(=O)n2Cc1ccccc1 returned FEN1 inh-2 0.107*.
COc1ccc(Cn2c(-c3ccco3)nc3c(c(=O)c4ccccc4n3C)c2=O)cc1 was read as POLH inh -13.3%, TDP1 inh -3.9%, Pol beta inh inconclusive, Pol kappa inh -6.1%, Pol iota inh -25.3%, FEN1 inh-1 22.4µM* and FEN1 inh-2 30.1*.
CCNC(=O)[C@@H]1CCCN1C(=O)[C@H](CCCN=C(N)N)NC(=O)[C@H](CC(C)C)NC(=O)[C@@H](Cc1c[nH]c2ccccc12)NC(=O)[C@H](Cc1ccc(O)cc1)NC(=O)[C@H](CO)NC(=O)[C@H](Cc1c[nH]c2ccccc12)NC(=O)[C@H](Cc1cnc[nH]1)NC(=O)[C@@H]1CCC(=O)N1 was read as Pol kappa inh 1.3%[19.4 µM].
Screening O=C(CSc1ncc(S(=O)(=O)c2ccc(Cl)cc2)c(=O)[nH]1)Nc1cccc(C(F)(F)F)c1 returned POLH inh -26.2%, TDP1 inh 0.0%, Pol beta inh inconclusive, Pol kappa inh -1.8%, Pol iota inh inconclusive and FEN1 inh-1 0.0%.
Screening CC1CN(c2ccccc2)c2nc3c(c(=O)[nH]c(=O)n3C)n2C1 (stereo not given) returned POLH inh -8.3%, Pol beta inh 31.2%, Pol kappa inh -8.0%, Pol iota inh 1.3% and FEN1 inh-1 -6.5%.
For CCCN1CCC(=O)N(CCC#N)CC1 the results were Pol kappa inh -4.0%, Pol iota inh 12.8% and FEN1 inh-1 22.4%.
Screening CCOC(=O)C1=C(O)/C(=C\c2cccs2)N=C1C returned POLH inh -15.7%, TDP1 inh -1.1%, Pol beta inh 11.2%, Pol kappa inh -1.0%, Pol iota inh -9.5% and FEN1 inh-1 3.1%.
`CSc1nc(Sc2ccccc2)c2ccccc2n1` gave POLH inh -2.6%, TDP1 inh -2.6%, Pol beta inh 0.3%, Pol kappa inh -8.5%, Pol iota inh -7.0% and FEN1 inh-1 -14.1%.
CCCCc1ccc(NC(=O)Cn2nnc3sc4c(c3c2=O)CCC(C)C4)cc1 (stereo not given) was read as POLH inh -6.0%, TDP1 inh -1.1%, Pol beta inh 9.2%, Pol kappa inh -2.4%, Pol iota inh 5.2% and FEN1 inh-1 -22.5%.
Screening CCCn1cc(S(=O)(=O)CC(=O)Nc2ccc(OC)cc2OC)c2ccccc21 returned POLH inh -14.6%, TDP1 inh 5.2%, Pol beta inh 84.2%, Pol kappa inh 1.4%, Pol iota inh 40.0% and FEN1 inh-1 2.1%.
O=C1C(=O)N(O)C2CCCCC2N1O (stereo not given) was read as POLH inh -21.3%, TDP1 inh 0.0%, Pol beta inh 16.9%, Pol kappa inh -0.1%, Pol iota inh 43.5%, FEN1 inh-1 17.8µM* and FEN1 inh-2 23.9*.
`COC(=O)c1cc2c(-c3ccccc3)c(C)c3ccccn3c-2c1C(=O)OC` gave POLH inh inconclusive, TDP1 inh 12.3%, Pol beta inh 13.1%, Pol kappa inh inconclusive, Pol iota inh -17.3%, FEN1 inh-1 inconclusive and FEN1 inh-2 84.9*.
For COc1cc(/C=C2/SC(=S)N(CC3CCCO3)C2=O)ccc1O (stereo not given) the results were POLH inh inconclusive, TDP1 inh 6.9%, Pol beta inh inconclusive, Pol kappa inh -21.0%, Pol iota inh inconclusive, FEN1 inh-1 44.7µM* and FEN1 inh-2 42.6*.
CCOC(=O)c1c(C)[nH]c(C)c1C(=O)COC(=O)c1ccc([N+](=O)[O-])s1 was read as POLH inh 22.4µM*, TDP1 inh 5.7%[56.1 µM], Pol kappa inh 79.4µM*, Pol iota inh 10µM*, FEN1 inh-1 inconclusive and FEN1 inh-2 26.9*.
COc1ccccc1NS(=O)(=O)c1ccc(C(=O)NCC(c2ccccc2OC)N2CCCC2)cc1 (stereo not given) was read as POLH inh -18.4%, Pol kappa inh 7.0%, Pol iota inh 11.5% and FEN1 inh-1 -1.7%.
`COC(=O)c1c(NC(=O)Cc2ccccc2)sc2c1C(C(=O)OC)CC2` (stereo not given) gave POLH inh 0.1%, TDP1 inh 7.5%, Pol beta inh -14.7%, Pol kappa inh -15.9%, Pol iota inh -15.7% and FEN1 inh-1 -14.8%.
Screening CCCNC(=O)c1ccc2c(=O)c(O)c(-c3cccc(Br)c3)[nH]c2c1 returned POLH inh -16.5%, TDP1 inh 9.5%, Pol beta inh -0.9%, Pol kappa inh -12.3%, Pol iota inh inconclusive, FEN1 inh-1 31.6µM* and FEN1 inh-2 37.9*.
